# Screening results as filed in PubChem.
# Shown are actives, neighbours in structure and some others; about 6.2% of the full set was active somewhere.
# AHR activator – human AHR activation | AID 2796 | P35869 | AHR-responsive luciferase reporter cells, luminescence | hit rate 2.5% among 320,000 | activation, % at 5 µM; in the data active means activation above about 47%;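 further: 0% = vehicle wells and 100% = reference agonist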
# Target sequence (P35869 whole entry, looked up): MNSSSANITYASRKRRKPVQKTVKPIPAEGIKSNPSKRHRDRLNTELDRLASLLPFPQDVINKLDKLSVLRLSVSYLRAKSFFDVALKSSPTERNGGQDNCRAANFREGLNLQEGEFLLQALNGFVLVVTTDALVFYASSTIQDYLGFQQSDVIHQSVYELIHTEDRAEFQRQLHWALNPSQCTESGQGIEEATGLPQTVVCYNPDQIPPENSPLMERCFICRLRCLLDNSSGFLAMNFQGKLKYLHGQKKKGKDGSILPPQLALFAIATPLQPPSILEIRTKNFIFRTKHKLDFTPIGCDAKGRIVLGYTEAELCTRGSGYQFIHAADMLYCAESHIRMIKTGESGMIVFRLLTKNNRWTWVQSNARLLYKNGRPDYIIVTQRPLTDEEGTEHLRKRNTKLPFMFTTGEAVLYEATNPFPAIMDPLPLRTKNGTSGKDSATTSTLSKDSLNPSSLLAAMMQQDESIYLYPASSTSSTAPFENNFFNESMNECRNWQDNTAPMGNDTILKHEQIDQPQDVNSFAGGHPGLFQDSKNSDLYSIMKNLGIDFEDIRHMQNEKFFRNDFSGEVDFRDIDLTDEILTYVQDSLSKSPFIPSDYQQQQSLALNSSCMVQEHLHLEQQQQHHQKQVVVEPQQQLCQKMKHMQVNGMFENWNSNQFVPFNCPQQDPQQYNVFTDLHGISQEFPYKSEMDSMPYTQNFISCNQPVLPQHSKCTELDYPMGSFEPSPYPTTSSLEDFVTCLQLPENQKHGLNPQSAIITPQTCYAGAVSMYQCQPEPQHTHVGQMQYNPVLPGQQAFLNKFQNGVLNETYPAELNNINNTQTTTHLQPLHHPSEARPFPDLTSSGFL
# SUMO Mot1 rescue – inhibitors of SUMOylation pathway: yeast Mot1-301 growth rescue. S. cerevisiae Mot1-301 growth rescue, ATP luminescence, 38.5C; percent above DMSO median, 100 means doubled. growth rescue, % at 18.8 µM. hit rate 1% among 320,000. AID 2716;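 active means every valid replicate shows activation above 250% relative to neutral control wells; inactive means the rest, any valid replicate at or below 250%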;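 further: OY570 slx delta 5 strain wells were the positive control but not used for scaling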
# AI-2 QS mod – Vibrio harveyi AI-2 quorum sensing modulation; Vibrio harveyi JMH597 AI-2 luminescence/OD600 ratio, 9 h; hits give low values; strain lacks LuxN and CqsS sensors; 0 = neutral-control median; activity change, % at 7.5 µM; hit rate 0.4% among 300,000; in the data active means activity change below about -75%, passing the limit was not always enough; inconclusive means no clear call, values can overlap the other calls;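 further: luminescence divided by OD600 gain over 9 h not by final OD600 alone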
# NR3A LBD binder – modulators (binders) of human NR3A ligand-binding domain. NR3A LBD differential scanning fluorimetry, Tm shift; 0% = protein alone, 100% = glycine-bound protein. AID 1259313. hit rate 2.5% among 340,000. Tm shift relative to glycine control, % at 25 µM;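 active means melting temperature shift of at least 10% of the positive control shift, at one fixed dose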
# Cardio protect – modulators protecting cardiomyocytes from myocardial damage; AID 588492; H9c2 cardiomyocytes, H2O2 injury protection, ATPLite, 2 h; hit rate 0.63% among 360,000; protection from H2O2 cell death, % at 20 µM;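 active means compounds giving at least 50% protection of heart cells from peroxide-induced death in the single-dose screen, raw or plate-pattern-corrected value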;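 further: 0% = DMSO wells with peroxide and 100% = DMSO wells without peroxide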
# NTR1 agonist – NTR1 (human) agonism; P30989; NTR1-U2OS beta-arrestin-GFP spot imaging, agonist mode; activation, % at 20 µM; hit rate 0.17% among 330,000; AID 493036;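 active means activation at or above 40% of the spot to cytoplasm intensity ratio, with at least 20 cells analyzed; inconclusive means wells under 20 cells, flagged as cytotoxic or low count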;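 further: 0% = DMSO without peptide and 100% = 100 nM NTR1 peptide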
# Active calls of the source: *; ? = inconclusive; . = not tested or not shown; ! = not active in a repeat.
SMILES,AHR activator,SUMO Mot1 rescue,AI-2 QS mod,NR3A LBD binder,Cardio protect,NTR1 agonist
CCCN(CCC)CCCNC(=O)c1cc2c(=O)[nH]c3ccccc3c2n1C,1,485,9,-1,3,0
CC(=O)NS(=O)(=O)c1ccc(NC(=O)C2c3ccccc3Oc3ccccc32)cc1,0,536,14,11*,-4,0
CCN(CC)C(=O)C1=C(C)N(Cc2ccccc2)C(=O)C(CC(=O)NCC2CCCCC2)C1 (stereo not given),.,.,.,.,2,.
CC(=O)c1ccc(N2CCN(S(=O)(=O)c3cc4[nH]c(=O)c(=O)[nH]c4cc3C)CC2)cc1,47*,.,38,-6,-4,-3
C/C(=N\NC(=O)CNc1cccc(C)c1)c1ccc(Br)s1,71*,-8,9,12*,4,19
COc1ccc(OC)c(NS(=O)(=O)c2cc3c4c(c2)CCN4C(=O)CC3)c1,.,.,28,0,8,-2
Cc1ccc2[nH]c(=O)c(CN(CCCN(C)C)C(=O)Nc3ccc(Cl)cc3)cc2c1,4,-5,9,0,5,1
CN(C)c1ccc(C(CNS(=O)(=O)c2ccc(F)cc2)c2c[nH]c3ccccc23)cc1 (stereo not given),57*,-8,11,16*,-4,2
CCCCSc1nnc(CSc2nc3nc(C)cc(C)n3n2)o1,4,3,31,12*,0,1
COc1cccc(OC)c1C(=O)Nc1ccc(Br)c(C(=O)c2ccccc2)c1,5,-11,18,0,54*,4
CC(=O)Nc1ccc(-c2csc(Nc3ccc(Cl)cn3)n2)cc1,-3,21,19,26*,-22,14
Nc1nc(SCC(=O)Nc2ncc(Cl)cc2Cl)n[nH]1,1,-7,.,2,0,-1
CCOc1ccc(CCNC(=O)c2ccc(S(=O)(=O)N3CCCC3)cc2)cc1OCC,-2,-3,13,-1,-4,1
COc1ccc([N+](=O)[O-])cc1NC(=O)C1CCCCC1C(=O)O (stereo not given),2,16,21,18*,4,3
O=C(CSc1nc(-c2ccc(F)cc2)nc2c1Cc1ccccc1O2)Nc1cccc(C(=O)O)c1,.,.,12,19*,5,.
CC1(C(=O)NCC2CCCCC2)CCN1CCc1ccccc1 (stereo not given),.,.,.,.,-5,.
CN(C)CCN=Cc1c(O)n(-c2ccc(S(=O)(=O)N3CCOCC3)cc2)c(=O)c2ccccc12,.,.,.,14*,3,1
COc1cccc(C(C)(O)c2nc(-c3cnn(C)c3)cs2)c1 (stereo not given),.,.,.,.,1,.
CCOC(=O)c1cnc(-n2nc(C)cc2C)nc1NCCc1ccccc1,-8,5,34,-1,61*,8
COc1ccc(Nc2nc3ccc(C)cc3cc2C#N)c(OC)c1,43,6,36,0,-5,7
CC1(C)CC1C(=O)Nc1ccc([N+](=O)[O-])cc1Br (stereo not given),1,8,13,12*,-7,2
Clc1ccc(-c2cn3c(n2)-c2ccccc2C3)cc1Cl,62*,1,35,30*,-7,4
O=C(CCc1nc2ccccc2c(=O)[nH]1)OCC(=O)N1CCc2ccccc21,3,7,8,-2,57*,-1
O=C(Nc1ccc2c(c1)OCO2)c1cncc(Br)c1,93*,1,-8,4,-4,0
O=C1C=C(C2OC(CO)C(O)C2O)C(=O)N1 (stereo not given),.,.,.,-2,5,.
SMILES,AHR activator,SUMO Mot1 rescue,AI-2 QS mod,NR3A LBD binder,Cardio protect,NTR1 agonist
COc1cccc(-c2cccc(NC(=O)C3CCN(CCCn4cccn4)CC3)c2)c1,.,.,.,.,0,.
COc1ccccc1Nc1ncccc1[N+](=O)[O-],53*,241,12,-3,15,1
Oc1ccc(Cl)cc1Sc1cc(Cl)ccc1O,.,.,.,25*,-24,.
O=[N+]([O-])c1cc(Cc2ccccc2)cc(C=Nc2ccc(N3CCOCC3)cc2)c1O,1,23,42,-20,86*,.
Cc1cccc(C)c1C(O)c1ncc(-c2ccccc2Cl)[nH]1 (stereo not given),.,.,.,.,-2,.
Cc1ccc2nc(-c3ccc(NC(=O)CCN4C(=O)c5ccccc5C4=O)cc3)sc2c1,16,10,-1,18*,-27,11
COc1ccc(OC)c2sc(NC(=O)c3ccc(Br)s3)nc12,25,-6,43,0,-12,7
CCCOc1ccc(C(=O)Nc2ccc(NC(=O)c3cccs3)cc2)cc1,1,11,19,14*,-2,4
CCCN(CCC)CCCNC(=O)CC1Nc2ccccc2NC1=O (stereo not given),7,2,20,-1,12,0
CC1CCN(C(=O)CCNC(=O)c2ccccc2Cl)CC1,0,95,25,0,3,3
CN1CCc2nc(SCC(=O)Nc3ccc(F)cc3)c(C#N)cc2C1,67*,-16,20,.,.,-2
Cn1cnnc1SCC(=O)NC1CCCC1,12,12,6,2,3,0
O=C(CCn1cnnn1)N1CCCC(Nc2ccc(F)c(F)c2)C1 (stereo not given),0,7,33,-2,-5,-1
CN1N=C2c3ccccc3CCC2C1c1ccc(C(F)(F)F)cc1 (stereo not given),21,8,-1,-1,.,0
CCCC[C@@H](CNC)NC[C@H](Cc1ccc(O)cc1)NCCc1ccc(OCC)cc1,-4,-4,8,1,9,7
O=C(Nc1nc2ccccc2s1)Nc1ccc(F)cc1F,71*,5,2,-3,-12,0
C#CCn1c(=NC(=O)c2cc(Cl)sc2Cl)sc2cc(S(N)(=O)=O)ccc21,2,260,40,31*,-11,-2
N#Cc1c(C(F)(F)F)cc(-c2ccccc2)nc1SCC(=O)Nc1sc2c(c1C#N)CCC2,12,.,20,10*,-1,-7
CSc1ccccc1NC(=O)c1ccc(N2CC3CC(C2)c2cccc(=O)n2C3)c(NC(=O)c2cccnc2)c1 (stereo not given),1,-3,26,-1,-2,0
COc1ccc(-c2cc(C(=O)N3CCCCCC3)c3ccccc3n2)cc1OC,.,.,.,.,0,.
Cc1cc(NC(=O)c2cc(-c3ccc(C)c(C)c3)nc3ccccc23)no1,58*,11,10,-7,-5,1
CC(C)(C)N(Cc1ccccc1)C(=O)COC(=O)Cn1[nH]c(=O)c2ccccc2c1=O,.,.,.,.,27,.
